The nature of experiment [1]: Cellular Toxicity (caspase-3) Mesangial (AID 660).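 Further: combined caspase 3 and 7 activity read by Caspase-Glo luminescence; cells exposed to compound for 16 h before the caspase read.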 To be noted: mesangial cells, normalized: DMSO 0%, 100 µM tamoxifen 100%; at 91.7 µM (top of the series). Summed up: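 Caspase 3/7 activation measured by Caspase-Glo 3/7 luminescence (20 min, room temperature) following 16 h exposure of mesangial cells (1000/well); AC50 from Hill-equation fit, normalized to DMSO and 100 uM tamoxifen.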

Experiment [2] in a line: Cellular Toxicity (caspase-3) SK-N-SH (AID 661).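 Further: cells exposed to compound for 16 hours; 0% = DMSO basal and 100% = 10 µM staurosporine.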 The essentials:
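Caspase 3/7 activation was read by luminogenic substrate cleavage after 16 hour treatment of SK-N-SH cells. Signal was scaled between DMSO and 10 uM staurosporine, and concentration-response data were fitted with the Hill equation for AC50.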

A short description of experiment [3]: Cellular Toxicity (caspase-3) H-4-II-E (AID 663).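 Further: cells exposed to compound for 16 hr before readout.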 To be noted: H-4-II-E rat hepatoma, scaled: DMSO 0%, 100 µM tamoxifen 100%; at 92.2 µM (top of the series). Summed up: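 Caspase 3/7 activation measured by luminescent aminoluciferin substrate cleavage after 16 hr compound treatment of H-4-II-E cells in complete medium. Increase normalized between DMSO (basal) and 100 uM tamoxifen (100%); Hill-equation AC50 from concentration-response.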

A short description of experiment [4]: Cellular Toxicity (caspase-3) Hek293 (AID 664).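 Further: cells exposed to compound for 16 h at 37 °C before readout.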 To be noted: HEK293 caspase-3 activation, DMSO = 0%, 100 µM tamoxifen = 100%; at 92.2 µM (top of the series). Summed up:
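Concentration-response qHTS: caspase 3/7 activation measured by luminescent aminoluciferin substrate cleavage after 16 h compound exposure of Hek 293 cells. AC50 from Hill equation, with DMSO as basal and 100 uM tamoxifen as 100%.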

Experiment [5] is described as follows: Cellular Toxicity (caspase-3) N2a (AID 665).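 Further: compound exposure lasted 16 h at 37 °C before readout.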 Summed up: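 Caspase-3/7 activation measured as luminescence from Caspase-Glo reagent (1 h, room temperature) after 16 h compound exposure of mouse N2a cells. AC50 values from Hill-equation concentration-response, scaled between DMSO and 10 uM staurosporine.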
Experiment [6] is described as follows: Cellular Toxicity (caspase-3) NIH 3T3 (AID 666).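 Further: caspase signal read after 16 h compound exposure.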 Summed up:
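Caspase-Glo 3/7 luminescence reported caspase activation in 1000 NIH 3T3 cells/well after 16 h compound exposure at 37 C. DMSO set basal and 100 uM tamoxifen set 100% stimulation; concentration-response modeled with the Hill equation for AC50.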

A short description of experiment [7]: Cellular Toxicity (caspase-3) Renal Proximal Tubule (AID 667).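 Further: cells exposed to compound for 16 hours at 37 °C before detection; 0% = DMSO basal and 100% = 10 µM staurosporine.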 To be noted: Potency: caspase-3 activation. Summed up:
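Freshly isolated primary rat kidney proximal tubule cells, 1000/well, treated 16 hr at 37 °C, then Caspase-Glo 3/7 luminescence after 1 hr. Normalized to DMSO and 10 uM staurosporine; AC50 from Hill fit.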

For experiment [8], the target named is Cytochrome P450 3A4 (Homo sapiens) (UniProt P08684). As to the kind of experiment: qHTS Assay for Inhibitors and Substrates of Cytochrome P450 3A4 (AID 884). Further: nearly all actives have a fitted effect of over 50% in size. Further: potency means the concentration at half of the fitted maximal effect. Summed up:
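Luminescent readout of luciferin produced by CYP3A4 (20 nM) dealkylation of Luciferin-PPXE, 25 uM (its KM). NADPH-driven reaction ran 60 min at RT after 10 min compound preincubation; data scaled to 57 uM ketoconazole as 100% inhibition.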

The nature of experiment [9]: Cell Viability - LYMP2-001 (AID 921).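 Further: 0% = DMSO only and full inhibition = tetraoctylammonium bromide control wells; nearly all actives have a fitted effect of over 70% in size.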 The essentials: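 Human lymphoblastoid LYMP2-001 cells, 2500 per well, in complete medium, treated 24 h at 37 C. Viability from cellular ATP by CellTiter-Glo luminescence; AC50 from Hill-equation fits of qHTS concentration-response.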
The nature of experiment [10]: MultiTox-Fluor Cytotoxicity Assay - LYMP1-001 - Dead Cells (AID 946). Summed up:
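Cytotoxicity as increased dead-cell protease fluorescence (bis-AAF-R110, 485/520 nm), read 60 min after MultiTox-Fluor reagent. Human lymphoblastoid line exposed 16 h; Hill-fitted AC50, with DMSO as 0% and 15 uM tetraoctylammonium bromide as 100%.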

Experiment [11] is described as follows: MultiTox-Fluor Cytotoxicity Assay - LYMP1-001 - Live Cells (AID 947).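 Further: 0% = DMSO only and full inhibition = tetraoctylammonium bromide control.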
Experiment [12] can be described thus: Cell Viability - LYMP1-002 - Assay at 16 hr (AID 948).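 Further: 0% = DMSO alone and full effect = 92 µM tetraoctylammonium bromide.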 The essentials:
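LYMP1-002 human lymphoblastoid cells, 2500/well, were treated with compounds for 16 hr at 37 C in complete medium. Viability was read as intracellular ATP by CellTiter-Glo luminescence, and AC50 was derived from a Hill fit to concentration-response data.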

Experiment [13] is described as follows: MultiTox-Fluor Cytotoxicity Assay - LYMP1-002 - Live Cells (AID 955).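 Further: cells exposed to compound for 16 hours; on the % scale 0 is the no-effect control and ±100 the full control effect.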 Summed up: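 After 16 h compound exposure at 37 C, live LYMP1-002 lymphoblastoid cells (2500/well) were quantified by cleavage of cell-permeant GF-AFC substrate, read at 405/510 nm after 60 min. Concentration-response fitted with Hill equation for AC50.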
The nature of experiment [14]: MultiTox-Fluor Cytotoxicity Assay - LYMP1-002 - Dead Cells (AID 960). Further: nearly all actives have a fitted effect of over 60% in size. The essentials:
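Dead-cell fluorescence (Ex/Em 485/520) after 16 h compound exposure at 37 C of LYMP1-002 lymphoblastoid cells in complete medium; AC50 by Hill equation, with data scaled between DMSO and 15 uM tetraoctylammonium bromide.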

Experiment [15] can be described thus: MultiTox-Fluor Cytotoxicity Assay - LYMP1-003 - Dead Cells (AID 961). Further: nearly all actives have a fitted effect of over 70% in size. Summed up:
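Dead-cell protease release, detected as bis-AAF-R110 fluorescence at 485/520 nm, was measured in LYMP1-003 cells after 16 h compound treatment at 37 C. AC50 values came from Hill-modeled qHTS curves normalized to DMSO (0%) and 15 uM tetraoctylammonium bromide (100%).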

A short description of experiment [16]: MultiTox-Fluor Cytotoxicity Assay - LYMP1-003 - Live Cells (AID 962).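 Further: cells exposed to compound for 16 hours at 37 °C; 0% = DMSO only and full loss = 92 µM tetraoctylammonium bromide; cytotoxic hits lower the live-cell protease signal.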 Summed up: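 Live-cell protease activity (GF-AFC substrate, 405/510 nm, 60 min at room temperature) after 16 h, 37 C compound exposure of human lymphoblastoid LYMP1-003 cells; concentration-response fitted to the Hill equation for AC50.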
Experiment [17] is described as follows: Cell Viability - LYMP1-003 - Assay at 24 hr (AID 963).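 Further: plate controls were DMSO only for no effect and tetraoctylammonium bromide positive control for full effect.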 Summed up: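 Concentration-response qHTS: ATP loss measured by CellTiter-Glo luminescence after 24 h compound exposure at 37 C. Cells were LYMP1-003 human lymphoblastoid, 2500 per well. AC50 derived via standard Hill equation modeling.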
Experiment [18] can be described thus: Cell Viability - LYMP1-003 - Assay at 40 hr (AID 964). Further: on the % scale 0 is the no-effect control and ±100 the full control effect; nearly all actives have a fitted effect of over 60% in size. Summed up: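 Viability is taken as cellular ATP, read by CellTiter-Glo luminescence after 40 h of compound exposure at 37 C. Cells: human lymphoblastoid line LYMP1-003 at 2500/well; AC50 values derived by Hill-equation fitting of concentration-response data.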
Experiment [19] in a line: Cell Viability - LYMP2-003 (AID 965).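 Further: cells exposed to compounds for 24 h before reading; 0% = DMSO only and full effect = 92 µM tetraoctylammonium bromide; nearly all actives have a fitted effect of over 50% in size.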 Summed up: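 Human lymphoblastoid LYMP2-003 cells, 2500/well, exposed to compounds for 24 h at 37 C in complete medium. Viability read as intracellular ATP by CellTiter-Glo luminescence; AC50 from Hill-equation fits of qHTS concentration-response data.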
For experiment [20], the target named is Cytochrome P450 3A4 (Homo sapiens) (UniProt P08684). Briefly: qHTS Assay for Activators of Cytochrome P450 3A4 (AID 885). Further: nearly all actives have a fitted effect of over 65% in size. Summed up: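 Luminescent readout of luciferin formed from 25 uM Luciferin-PPXE (KM level) by 20 nM CYP3A4 in 200 mM KPO4, with 60 min NADPH-driven reaction at room temperature after 10 min compound exposure. Ketoconazole (57 uM) defined 100% inhibition.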
Sequence of Cytochrome P450 3A4 (Homo sapiens) (P08684 whole entry, looked up): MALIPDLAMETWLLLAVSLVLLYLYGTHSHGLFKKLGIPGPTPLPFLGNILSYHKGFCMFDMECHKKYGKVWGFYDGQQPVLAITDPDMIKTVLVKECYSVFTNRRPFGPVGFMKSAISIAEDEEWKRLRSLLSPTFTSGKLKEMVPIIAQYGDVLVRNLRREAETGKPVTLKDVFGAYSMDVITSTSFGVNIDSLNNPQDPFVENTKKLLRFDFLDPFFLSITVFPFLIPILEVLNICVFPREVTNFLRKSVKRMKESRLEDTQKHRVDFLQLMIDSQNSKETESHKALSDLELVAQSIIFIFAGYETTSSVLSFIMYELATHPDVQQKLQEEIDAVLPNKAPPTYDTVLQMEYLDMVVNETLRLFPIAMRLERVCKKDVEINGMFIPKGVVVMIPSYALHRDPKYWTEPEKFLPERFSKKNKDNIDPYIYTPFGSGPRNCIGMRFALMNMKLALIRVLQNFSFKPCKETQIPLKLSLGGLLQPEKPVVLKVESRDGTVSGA
A general note: Quantitative high-throughput screening tests each substance at several concentrations.

A number with no mark means an inactive call. Inconclusive results are not listed. The source made the active and inactive calls. The call rests on the fitted dose curve; in most records, active means well fitted curve in the direction sought with a large enough effect; inconclusive means small, poorly fitted or top-dose-only effect, or another doubt; inactive means no such curve, though single readings can be large; an effect the other way counts as inactive or inconclusive.

For the molecule `CCNS(=O)(=O)c1ccc(C)cc1`, the figures for the caspase-3 activation in [1], in experiment [3] and in experiment [4] were -0.106%, -1.14% and -2.66%, respectively. Moreover, the call in experiment [2], in experiment [5], in experiment [6], in experiment [10], in experiment [11] and in [12] was inactive. The molecule was called inactive in [13] and in [14]. The Potency result in experiment [7], in experiment [8], in experiment [9], in experiment [15], in experiment [16] and in experiment [17] was “inactive” each time. The Potency result in experiment [18] and in experiment [19] was “inactive” throughout.
Consider `CCOc1cccc(N)c1`, for which the caspase-3 activation in [1] is 0.896%; in experiment [3] it was 1.28%; in experiment [4], -0.477%. In addition, the call in [2], in experiment [5], in experiment [6], in [20], in experiment [10] and in [11] was inactive. Moreover, the result in experiment [12], in experiment [13] and in experiment [14] was inactive. Further, the Potency result in [7], in [9], in experiment [16], in experiment [17], in [18] and in experiment [19] was “inactive” throughout. Besides, the Potency in experiment [8] was 31.6 µM (active).
On to `CC(C)=C1CCC(C)CC1=O` (stereo not drawn), for which the caspase-3 activation in [1] was 0.404%; in [3] it was -0.0437%; in experiment [4], -0.681%. In addition, the molecule was classed as inactive in experiment [2], in [5], in [6], in experiment [10], in experiment [11] and in [12]. The molecule was called inactive in experiment [13] and in [14]. The Potency result in experiment [7], in [8], in [9], in experiment [15], in experiment [16] and in experiment [17] was “inactive” throughout. Besides, the Potency entry in experiment [18] and in experiment [19] was “inactive” each time.
In the case of `FC(F)(F)c1cccc(Cl)c1`, the caspase-3 activation in [1] was -0.53%; in experiment [3], 0.296%; in experiment [4], 0.768%. Further, the molecule was called inactive in experiment [2], in [5], in experiment [6], in [10], in experiment [11] and in experiment [12]. For the same molecule, the molecule was classed as inactive in [13] and in experiment [14]. Also, the Potency entry in experiment [7], in experiment [8], in experiment [9], in experiment [15], in experiment [16] and in experiment [17] was “inactive” in each case. For the same molecule, the Potency result in [18] and in experiment [19] was “inactive” each time.
On to `Cc1cc(C(=O)O)ccc1[N+](=O)[O-]`, for which the caspase-3 activation in [1] was 0.159%; in experiment [3], -0.927%; in experiment [4], 1.07%. Further, the result in experiment [2], in experiment [5], in experiment [6], in experiment [10], in experiment [11] and in experiment [12] was inactive. The molecule was called inactive in [13] and in experiment [14]. The Potency result in experiment [7], in experiment [8], in [9], in experiment [15], in experiment [16] and in experiment [17] was “inactive” each time. For the same molecule, the Potency entry in [18] and in [19] was “inactive” each time.
As to `CCOC(=O)OCC`, the caspase-3 activation in experiment [1] was -0.584%; in experiment [3], -0.0213%; in experiment [4], -2.59%. Besides, the molecule was called inactive in [2], in experiment [5], in experiment [6], in experiment [10], in experiment [11] and in experiment [12]. For the same molecule, the call in experiment [13] and in [14] was inactive. Moreover, the Potency result in experiment [7], in experiment [8], in experiment [9], in experiment [15], in [16] and in experiment [17] was “inactive” in each case. The Potency result in [18] and in experiment [19] was “inactive” in each case.
In the case of `C1CCOC1`, the caspase-3 activation in experiment [1] is -0.124%; in [3] it was 0.164%; in experiment [4], -1.25%. The molecule was classed as inactive in experiment [2], in experiment [5], in [6], in experiment [10], in experiment [11] and in [12]. Moreover, the result in [13] and in [14] was inactive. The Potency result in experiment [7], in experiment [8], in experiment [9], in experiment [15], in [16] and in experiment [17] was “inactive” in each case. In addition, the Potency entry in [18] and in [19] was “inactive” throughout.

(Values after PubChem BioAssay (NCATS).)
